RORgamma inh – qHTS for inhibitors of ROR gamma transcriptional activity. Nuclear receptor ROR-gamma (Mus musculus), P51450. Drosophila S2 Gal4-RORgamma UAS-luciferase reporter, 20 h. Potency, µM (doses to about 53.6 µM), without a hit: top-dose activity change, negative = inhibition, usual class: inhibitors. hit rate 5.4% among 310,000. AID 2551, 2010; note: potency is the fitted concentration of half-maximal effect; nearly all actives have a fitted effect of over 60% in size
Target sequence (P51450 whole entry, looked up, the tested form may be a part): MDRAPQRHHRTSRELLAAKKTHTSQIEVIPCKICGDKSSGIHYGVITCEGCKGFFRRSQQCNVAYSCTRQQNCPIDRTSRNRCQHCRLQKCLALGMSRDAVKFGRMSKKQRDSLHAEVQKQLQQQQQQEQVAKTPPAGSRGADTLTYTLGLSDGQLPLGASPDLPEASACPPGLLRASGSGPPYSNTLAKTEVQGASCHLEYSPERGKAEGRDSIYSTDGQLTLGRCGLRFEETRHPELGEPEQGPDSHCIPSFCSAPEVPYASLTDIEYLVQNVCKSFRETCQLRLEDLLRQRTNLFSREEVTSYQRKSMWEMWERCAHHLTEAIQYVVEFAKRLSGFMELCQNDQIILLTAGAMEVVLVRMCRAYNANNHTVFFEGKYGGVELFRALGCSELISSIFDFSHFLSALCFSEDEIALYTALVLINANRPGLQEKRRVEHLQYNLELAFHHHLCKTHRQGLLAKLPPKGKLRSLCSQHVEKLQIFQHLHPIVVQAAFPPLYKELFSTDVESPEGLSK
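Read-out: Photinus luciferase luminescence; inhibitors lower reporter signal. Insect Schneider cells with Gal4-ROR gamma fusion under metallothionein promoter, UAS reporter; 700 uM final copper sulfate induction, 20 hr, ambient temperature.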
IL1B secr inh – qHTS for Inhibitors of Inflammasome Signaling: IL-1-beta AlphaLISA Primary Screen | activity change, % at 57.5 µM | THP-1 LPS/ATP IL-1B secretion, AlphaLISA, 16 h; stronger effect = lower value | hit rate 4.7% among 360,000; in the data active = activity change below about -50%; inconclusive = mostly about -30% to -49%
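THP-1 cells pretreated 1 hr with compounds (up to 57.5 uM final), then stimulated with LPS (250 ng/mL final) plus ATP (1.25 mM final); secreted IL-1B measured by AlphaLISA after 16 hr, decreased signal indicating inhibition.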
DT40 TDP1 CPT – qHTS for Inhibitors of human tyrosyl-DNA phosphodiesterase 1 (TDP1): qHTS in cells in presence of CPT; chicken DT40 Tdp1-/-;hTDP1 cells + 20 nM CPT, ATP luminescence, 48 h; hit rate 12% among 420,000; Potency, µM (titrated, usually from 46.2 µM), for the others: at the top dose activity change, negative = growth inhibition, actives largely listed as inhibitors; AID 686979, 2013; note: potency is the fitted concentration of half-maximal effect; nearly all actives have a fitted effect of over 55% in size
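Chicken DT40 Tdp1-/- cells complemented with human TDP1, 400 cells/well, exposed to compounds plus 20 nM camptothecin for at least 48 h at 37 C; viability read as ATP content by CellTiter-Glo luminescence.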
DT40 TDP1 no CPT – qHTS for Inhibitors of human tyrosyl-DNA phosphodiesterase 1 (TDP1): qHTS in cells in absence of CPT; DT40 Tdp1-/- hTDP1 cells, no CPT, ATP luminescence, 48 h; Potency, µM (top dose mostly 46.2 µM), for inactives: top-dose activity change, negative = growth inhibition, hits mostly inhibitors; hit rate 15% among 420,000; AID 686978, 2013; note: potency is the fitted concentration of half-maximal effect; nearly all actives have a fitted effect of over 55% in size
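Growth kinetics read by CellTiter-Glo luminescence after ≥48 hr at 37 °C. Cells: DT40 Tdp1-/- stably carrying human TDP1, 400 per well, compound exposure in the absence of CPT (DMSO vehicle).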
ELG1 DNA repair – qHTS screen for small molecules that inhibit ELG1-dependent DNA repair in human embryonic kidney (HEK293T) cells expressing luciferase-tagged ELG1. HEK293T ELG1-luciferase reporter, luminescence, 16 h; DNA damage induced by 5-fluorouridine. Potency, µM (series often up to 46.1 µM), without a hit: at the highest dose activity change, negative = inhibition, hits mostly inhibitors. hit rate 2.3% among 330,000; note: potency is the fitted concentration of half-maximal effect; nearly all actives have a fitted effect of over 55% in size
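HEK293T cells expressing luciferase-tagged ELG1 (2,000/well) received 5-Fluorouridine plus compound or DMSO for 16 hr at 37 °C. Luciferase was read by ONE-Glo luminescence after 30 min at room temperature.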
VP16 counter – VP16 counterscreen qHTS for inhibitors of ROR gamma transcriptional activity; Drosophila S2 Gal4-VP16 UAS-luciferase, luminescence, 20 h; Potency, µM (highest dose often 53.6 µM), without a hit: at the top dose activity, negative = inhibition, actives largely listed as inhibitors; hit rate 3.5% among 310,000; AID 2546, 2010;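 note: Gal4-VP16 expression switched on by copper sulfate through the metallothionein promoter; potency is the fitted concentration of half-maximal effect; nearly all actives have a fitted effect of over 50% in size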
Active calls of the source: *; ? = inconclusive; / = not tested or not shown; ! = a repeat was not active; [ ] = another dose, or the depositor's remark. The list is not random: actives were taken first. Their share in the collection is about 21%. Unless noted, calls come from the whole dose curve; as a rule, active = well fitted curve in the direction sought with a large enough effect; inconclusive = small, poorly fitted or top-dose-only effect, or another doubt; inactive = no such curve, though single readings can be large; an effect the other way counts as inactive or inconclusive. % is set by controls: 0 for no effect and ±100 for the full control effect.

SMILES	RORgamma inh	IL1B secr inh	DT40 TDP1 CPT	DT40 TDP1 no CPT	ELG1 DNA repair	VP16 counter
CSCC[C@H](NC(=O)[C@H](CCCNC(=N)N)NC(=O)[C@H](Cc1ccc(O)cc1)NC(=O)[C@@H]1CCCN1C(=O)CNC(=O)[C@H](CCC(=O)O)NC(=O)[C@H](CC(=O)O)NC(=O)[C@H](CCCCN)NC(=O)[C@H](CCCCN)NC(=O)[C@H](CCC(=O)O)NC(=O)[C@H](C)N)C(=O)N[C@@H](CCC(=O)O)C(=O)N[C@@H](Cc1cnc[nH]1)C(=O)N[C@@H](Cc1ccccc1)C(=O)N[C@@H](CCCNC(=N)N)C(=O)N[C@@H](Cc1c[nH]c2ccccc12)C(=O)NCC(=O)N[C@@H](CO)C(=O)N1CCC[C@H]1C(=O)N1CCC[C@H]1C(=O)N[C@@H](CCCCN)C(=O)N[C@@H](CC(=O)O)C(=O)O	10.4%	/	/	/	/	5.2%
Cc1nc2ccccc2c(=O)n1N(c1ccccc1)c1ccccc1	27.1%	-28.8	?	-28.1%	-2.3%	-7.7%
CNC(=S)NNC(=O)c1cccc(C(F)(F)F)c1	11.2µM*	-1.2	-9.2%	-9.2%	-2.1%	-6.2%[0.365 µM]
O=C1C2C3C=CC(C3)C2C(=O)N1c1ccc(Cc2ccncc2)cc1 (stereo not given)	-25.0%	17.2	?	13µM*	-1.3%	22.4µM*
Fc1ccccc1N1CCN(C(c2cccs2)c2nnnn2CCc2ccccc2)CC1 (stereo not given)	-4.3%	0.0	?	?	-10.8%	2.8%
CCCNC(=O)C1(C)CCN1C(=O)c1cc(C)n(C)n1 (stereo not given)	/	24.8	3.4%	5.7%	/	/
Fc1ccccc1Nc1nc(NCc2ccco2)nc(N2CCOCC2)n1	9.6%	-12.9	?	-18.5%	?	4.3%
CCOC(=O)c1ccc(Nc2cc(C)nc(-c3ccccc3)n2)cc1	30.7%	39.9	4.61µM*	5.17µM*	?	-6.9%
C=CCn1c(SCC(=O)NC(=O)c2cccc([N+](=O)[O-])c2)nnc1-c1ccccc1F	0.6%	-2.7	-18.5%	-10.9%	-1.6%	-13.8%
CO[C@H]1COC(=O)[C@@H](CCSC)NC(=O)C/C=C\[C@@H](C)COC(=O)[C@@H](OCc2ccccc2)/C=C\[C@@H]1C	-9.8%[10 µM]	/	/	/	/	-7.1%[10 µM]
CC(C)C(NC(=O)C(CC(=O)O)NC(=O)C(CCCCN)NC(=O)C(N)CCCN=C(N)N)C(=O)NC(Cc1ccc(O)cc1)C(=O)O (stereo not given)	1.1%	/	/	/	/	0.9%
CCN1CCN(c2cc(C)c3cc(NC(=O)c4ccc(OC)c(OC)c4)ccc3n2)CC1	4.1%	-26.1	14.6µM*	16.4µM*	?	2.0%
CC(C)(C)NC(=O)CSc1nc(-c2ccc(F)cc2)cs1	-20.7%	-18.4	9.8%	4.4%	?	-7.5%
CC(C)c1cccc2cc3c(nc12)-c1cccc(=O)n1C3	-20.3%	/	/	/	/	-11.2%
Cc1nc2ccccc2n1CCOc1ccc([N+](=O)[O-])cc1	22.2%	-18.7	7.1%	?	-19.7%	6.2%
COc1ccc(OCC(=O)N/N=C2\CCCc3ccccc32)cc1	?	-6.9	?	?	15.0%	-4.5%
CCc1ccc(NC(=O)c2nc(S(=O)(=O)Cc3ccccc3)ncc2Cl)cc1	0.282µM*	/	/	/	?	3.16µM*
COCn1c2ccccc2c2nnc(C(=O)O)nc21	4.3%[10 µM]	/	/	/	/	6.1%[10 µM]
CCOC(=O)c1ccc(NC(=O)c2nsc3ccccc23)cc1	/	/	18.4µM*	?	/	/
O=C(CN1CCC(Cc2ccccc2)CC1)NC(=O)NCc1ccccc1	16.2%	-51.8*	-3.3%	-23.1%	-1.7%	1.7%
CCc1nnc(NC(=O)CSc2nccn2Cc2ccc(Cl)cc2)s1	/	/	-27.0%	-28.7%	/	/
CCc1ccc(NC(=O)Nc2cn(C)c(=O)c3ccccc23)cc1	/	/	20.6µM*	20.6µM*	/	/
CCCc1cc(=O)oc2cc(C)cc(OCC(=O)Nc3ccc(CN4CCOCC4)cc3)c12	31.5%	0.0	18.4µM*	5.8µM*	14.6µM*	-23.8%
COc1ccc(NC(=O)CSc2nc3ccccc3c(=O)n2CCCN2CCC(C)CC2)c(OC)c1	-0.7%	-61.7*	-7.8%	?	14.8%	-8.7%[10 µM]
COc1cccc(Cn2ccn(-c3ccc(F)cc3)c(=O)c2=O)c1	/	/	-4.1%	0.7%	/	/
SMILES	RORgamma inh	IL1B secr inh	DT40 TDP1 CPT	DT40 TDP1 no CPT	ELG1 DNA repair	VP16 counter
CNC(=O)CCc1nc(-c2ccc(C(C)(C)C)cc2)no1	0.316µM*	0.0	?	13µM*	?	7.08µM*
Cc1ccc(S(=O)(=O)CCSc2nc(C)cc(C(F)(F)F)c2C#N)cc1	?	-100.9*	?	?	-14.5%	-9.6%
CC(c1ccccc1)N1CCn2c(nc3cc(NC(=O)c4cccs4)ccc32)C1 (stereo not given)	6.8%	/	25.9µM*	?	?	-5.1%
O=C(Nc1cc(F)ccc1F)c1ccc2c(c1)nnn2C1CCCC1	/	/	-19.1%	?	/	/
NS(=O)(=O)c1ccc(CNC(=O)c2ccc(Br)o2)cc1	2.4%	-5.7	-1.0%	-13.4%	5.2%	3.6%
COc1ccc(C(=O)N2CCN(c3cccc(Cl)c3)CC2)cc1	-17.1%	-59.0*	?	16.4µM*	8.3%	-6.9%
COc1ccc(NC(=O)Cc2nnc(SCC(=O)c3ccc(F)cc3)n2C)cc1	8.9%	-0.3	7.5%	5.3%	-10.5%	7.7%
N#CCC(=O)N/N=C/c1cc(Br)ccc1OCc1cccc2ccccc12	2.0%	-14.8	?	?	-27.2%	-11.8%
COc1ccc(C(=O)C[n+]2cc(Br)cc3ccccc32)cc1	/	/	?	22.4µM*	/	/
CCN(CC)C(=O)[C@H]1CC(CC(=O)NCCCn2ccnc2)C(=O)N2CCc3c([nH]c4ccccc34)[C@]12C (stereo not given in full)	/	7.5	-8.1%	-14.1%	9.1%	/
COc1cc(NC(=S)NCC2CCCO2)c(OC)cc1Cl (stereo not given)	10µM*	-9.9	0.1%	-3.2%	-10.1%	17.8µM*

Screening data deposited in PubChem by National Center for Advancing Translational Sciences (NCATS).
